# In paper PMC7862700, “An all-to-all approach to the identification of sequence-specific readers for epigenetic DNA modifications on cytosine”:
# Assays:
# Assay in all cases: DAPPL (digital affinity profiling via proximity ligation, sequencing); 10 mM Tris-HCl pH 7.5, 50 mM NaCl, 1 mM DTT, 4% glycerol, room temperature, 30 min; GST-TFs on glutathione beads, 16-mer random dsDNA library, 0.1% formaldehyde crosslink after washing; high values mean tight binding
# Conditions in all cases: protein: recombinant; tags: N-terminal GST; dsDNA, one strand shown
# ERF = molecular target: T1, ERF (Homo sapiens, UniProt P50548 1-548)
# T1 sequence: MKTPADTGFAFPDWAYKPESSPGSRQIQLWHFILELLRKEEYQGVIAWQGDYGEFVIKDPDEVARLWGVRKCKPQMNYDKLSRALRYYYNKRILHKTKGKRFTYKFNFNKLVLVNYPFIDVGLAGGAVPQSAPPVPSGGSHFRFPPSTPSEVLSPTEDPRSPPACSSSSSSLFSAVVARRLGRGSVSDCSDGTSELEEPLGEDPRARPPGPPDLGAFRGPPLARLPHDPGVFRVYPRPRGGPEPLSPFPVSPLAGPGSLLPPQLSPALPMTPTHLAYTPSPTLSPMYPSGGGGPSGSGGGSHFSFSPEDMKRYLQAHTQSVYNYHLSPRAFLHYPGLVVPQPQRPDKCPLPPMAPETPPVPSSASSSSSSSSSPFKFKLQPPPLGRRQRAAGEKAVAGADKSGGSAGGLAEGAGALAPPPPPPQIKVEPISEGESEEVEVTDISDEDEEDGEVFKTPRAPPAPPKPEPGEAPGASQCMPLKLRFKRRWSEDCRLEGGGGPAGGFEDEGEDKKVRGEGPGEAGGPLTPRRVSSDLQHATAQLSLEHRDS
# Outline: (§1)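 Binding signal is each hexamer's read frequency for a factor divided by its frequency in the tag-only sample. The factors were GST-fused human transcription factors from yeast, captured on glutathione beads, DNA-barcoded and pooled with that sample. Pools were incubated with 200 nmole of a random double-stranded 16-mer DNA library in Tris/NaCl/DTT/glycerol buffer at room temperature for 30 min, then washed, crosslinked with 0.1% formaldehyde, proximity-ligated with BsaI/T4 ligase (1 h, 37 °C), PCR-amplified and sequenced on an Illumina NextSeq500.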
# ETV3L = molecular target: T2, ETV3L (Homo sapiens, UniProt Q6ZN32 1-361)
# T2 sequence: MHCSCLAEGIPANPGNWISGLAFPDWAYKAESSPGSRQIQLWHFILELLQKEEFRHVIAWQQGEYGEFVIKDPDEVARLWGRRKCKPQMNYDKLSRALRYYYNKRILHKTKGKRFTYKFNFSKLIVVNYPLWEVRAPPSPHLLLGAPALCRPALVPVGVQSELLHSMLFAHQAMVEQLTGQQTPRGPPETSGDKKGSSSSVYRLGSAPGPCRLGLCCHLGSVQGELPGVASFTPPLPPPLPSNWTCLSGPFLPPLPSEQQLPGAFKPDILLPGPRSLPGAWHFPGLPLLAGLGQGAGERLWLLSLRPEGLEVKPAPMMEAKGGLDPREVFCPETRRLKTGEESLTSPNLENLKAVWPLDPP
# Outline: as §1
# ETS2 = molecular target: T3, ETS2 (Homo sapiens, UniProt P15036 1-469)
# T3 sequence: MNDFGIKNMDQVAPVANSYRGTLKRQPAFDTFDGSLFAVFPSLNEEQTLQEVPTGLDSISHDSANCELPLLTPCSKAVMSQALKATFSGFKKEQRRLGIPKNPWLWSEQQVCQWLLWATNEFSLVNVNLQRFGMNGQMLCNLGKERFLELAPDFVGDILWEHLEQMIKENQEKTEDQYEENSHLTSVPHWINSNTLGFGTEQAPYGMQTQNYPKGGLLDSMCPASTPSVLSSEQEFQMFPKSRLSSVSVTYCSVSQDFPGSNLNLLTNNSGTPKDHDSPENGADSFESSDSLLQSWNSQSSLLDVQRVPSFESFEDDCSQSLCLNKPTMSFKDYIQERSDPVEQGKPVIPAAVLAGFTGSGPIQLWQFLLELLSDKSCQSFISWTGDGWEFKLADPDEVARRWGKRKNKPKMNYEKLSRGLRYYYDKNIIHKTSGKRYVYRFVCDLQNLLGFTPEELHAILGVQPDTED
# Outline: as §1
# SPDEF = molecular target: T4, SPDEF (Homo sapiens, UniProt O95238 1-335)
# T4 sequence: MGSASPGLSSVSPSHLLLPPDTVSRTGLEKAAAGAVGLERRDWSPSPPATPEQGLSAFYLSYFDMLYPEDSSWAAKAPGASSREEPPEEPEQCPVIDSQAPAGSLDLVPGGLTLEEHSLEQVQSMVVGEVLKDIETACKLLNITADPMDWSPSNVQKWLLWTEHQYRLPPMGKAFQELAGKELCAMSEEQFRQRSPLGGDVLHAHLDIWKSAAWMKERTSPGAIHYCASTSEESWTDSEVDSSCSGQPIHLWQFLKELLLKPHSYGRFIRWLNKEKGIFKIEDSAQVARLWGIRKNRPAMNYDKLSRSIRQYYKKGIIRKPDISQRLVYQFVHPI
# Outline: as §1
# ETV7 = molecular target: T5, ETV7 (Homo sapiens, UniProt Q9Y603 1-341)
# T5 sequence: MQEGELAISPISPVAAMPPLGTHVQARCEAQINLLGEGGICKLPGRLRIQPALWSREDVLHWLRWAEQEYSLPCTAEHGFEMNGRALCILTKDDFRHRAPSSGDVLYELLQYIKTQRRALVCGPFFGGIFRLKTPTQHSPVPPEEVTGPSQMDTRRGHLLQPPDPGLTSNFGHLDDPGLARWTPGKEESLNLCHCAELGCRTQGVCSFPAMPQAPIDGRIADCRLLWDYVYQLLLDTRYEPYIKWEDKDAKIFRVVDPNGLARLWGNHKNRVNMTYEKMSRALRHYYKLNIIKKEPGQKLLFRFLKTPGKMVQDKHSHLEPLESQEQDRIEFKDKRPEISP
# Outline: as §1
# ELF5 = molecular target: T6, ELF5 (Homo sapiens, UniProt Q9UKW6-2 1-255)
# T6 sequence: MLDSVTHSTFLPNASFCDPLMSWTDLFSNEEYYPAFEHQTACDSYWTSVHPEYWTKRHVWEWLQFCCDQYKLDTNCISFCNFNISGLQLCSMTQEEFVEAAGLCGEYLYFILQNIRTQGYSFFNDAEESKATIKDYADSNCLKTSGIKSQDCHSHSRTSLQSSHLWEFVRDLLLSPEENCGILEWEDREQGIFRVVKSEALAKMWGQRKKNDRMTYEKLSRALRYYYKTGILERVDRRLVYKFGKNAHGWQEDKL
# Outline: as §1
# ETV3 = molecular target: T7, ETV3 (Homo sapiens, UniProt P41162-2 1-143)
# T7 sequence: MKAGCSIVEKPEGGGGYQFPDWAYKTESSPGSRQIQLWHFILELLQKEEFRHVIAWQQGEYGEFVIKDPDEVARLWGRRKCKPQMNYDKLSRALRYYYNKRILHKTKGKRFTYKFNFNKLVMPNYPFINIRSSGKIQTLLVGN
# Outline: as §1
# ETV6 = ETV6 (Homo sapiens, UniProt P41212 1-452)
# Chain of ETV6 (P41212 whole entry): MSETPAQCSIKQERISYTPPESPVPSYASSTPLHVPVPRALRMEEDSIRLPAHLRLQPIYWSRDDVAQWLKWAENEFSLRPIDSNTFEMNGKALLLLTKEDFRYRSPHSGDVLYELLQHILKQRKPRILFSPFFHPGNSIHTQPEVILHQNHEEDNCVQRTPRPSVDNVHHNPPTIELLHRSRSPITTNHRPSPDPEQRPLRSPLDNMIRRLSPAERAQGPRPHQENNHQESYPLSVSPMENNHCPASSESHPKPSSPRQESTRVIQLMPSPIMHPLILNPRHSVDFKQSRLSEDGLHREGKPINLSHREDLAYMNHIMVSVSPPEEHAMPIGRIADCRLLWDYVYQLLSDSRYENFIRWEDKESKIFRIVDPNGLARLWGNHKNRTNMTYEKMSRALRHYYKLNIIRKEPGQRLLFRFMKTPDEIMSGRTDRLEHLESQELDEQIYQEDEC
# Outline: as §1
Sequence,binding signal (ERF),binding signal (ETV3L),binding signal (ETS2),binding signal (SPDEF),binding signal (ETV7),binding signal (ELF5),binding signal (ETV3),binding signal (ETV6)
TCTGCA,"1.29 fold enrichment (6-mer frequency, TF over GST control)","1.42 fold enrichment (6-mer frequency, TF over GST control)","1.34 fold enrichment (6-mer frequency, TF over GST control)","1.32 fold enrichment (6-mer frequency, TF over GST control)","1.28 fold enrichment (6-mer frequency, TF over GST control)","1.29 fold enrichment (6-mer frequency, TF over GST control)","1.2 fold enrichment (6-mer frequency, TF over GST control)","1.23 fold enrichment (6-mer frequency, TF over GST control)"
AATACA,"1.43 fold enrichment (6-mer frequency, TF over GST control)","1.27 fold enrichment (6-mer frequency, TF over GST control)","1.25 fold enrichment (6-mer frequency, TF over GST control)","1.37 fold enrichment (6-mer frequency, TF over GST control)","1.41 fold enrichment (6-mer frequency, TF over GST control)","1.4 fold enrichment (6-mer frequency, TF over GST control)","1.28 fold enrichment (6-mer frequency, TF over GST control)","1.34 fold enrichment (6-mer frequency, TF over GST control)"
TCCTAT,"1.56 fold enrichment (6-mer frequency, TF over GST control)","1.5 fold enrichment (6-mer frequency, TF over GST control)","1.65 fold enrichment (6-mer frequency, TF over GST control)","1.72 fold enrichment (6-mer frequency, TF over GST control)","1.53 fold enrichment (6-mer frequency, TF over GST control)","1.56 fold enrichment (6-mer frequency, TF over GST control)","1.64 fold enrichment (6-mer frequency, TF over GST control)","1.66 fold enrichment (6-mer frequency, TF over GST control)"
GCTAAA,"1.19 fold enrichment (6-mer frequency, TF over GST control)","1.15 fold enrichment (6-mer frequency, TF over GST control)","1.13 fold enrichment (6-mer frequency, TF over GST control)","1.08 fold enrichment (6-mer frequency, TF over GST control)","1.08 fold enrichment (6-mer frequency, TF over GST control)","1.04 fold enrichment (6-mer frequency, TF over GST control)","1.13 fold enrichment (6-mer frequency, TF over GST control)","1.08 fold enrichment (6-mer frequency, TF over GST control)"
TAACAC,"1.22 fold enrichment (6-mer frequency, TF over GST control)","1.24 fold enrichment (6-mer frequency, TF over GST control)","1.29 fold enrichment (6-mer frequency, TF over GST control)","1.28 fold enrichment (6-mer frequency, TF over GST control)","1.21 fold enrichment (6-mer frequency, TF over GST control)","1.2 fold enrichment (6-mer frequency, TF over GST control)","1.22 fold enrichment (6-mer frequency, TF over GST control)","1.19 fold enrichment (6-mer frequency, TF over GST control)"
TGACCG,"1.41 fold enrichment (6-mer frequency, TF over GST control)","1.41 fold enrichment (6-mer frequency, TF over GST control)","1.55 fold enrichment (6-mer frequency, TF over GST control)","1.44 fold enrichment (6-mer frequency, TF over GST control)","1.49 fold enrichment (6-mer frequency, TF over GST control)","1.4 fold enrichment (6-mer frequency, TF over GST control)","1.53 fold enrichment (6-mer frequency, TF over GST control)","1.36 fold enrichment (6-mer frequency, TF over GST control)"
CCCTCG,"1.24 fold enrichment (6-mer frequency, TF over GST control)","1.24 fold enrichment (6-mer frequency, TF over GST control)","1.29 fold enrichment (6-mer frequency, TF over GST control)","1.23 fold enrichment (6-mer frequency, TF over GST control)","1.3 fold enrichment (6-mer frequency, TF over GST control)","1.19 fold enrichment (6-mer frequency, TF over GST control)","1.16 fold enrichment (6-mer frequency, TF over GST control)","1.18 fold enrichment (6-mer frequency, TF over GST control)"
CCTCGA,"1.28 fold enrichment (6-mer frequency, TF over GST control)","1.35 fold enrichment (6-mer frequency, TF over GST control)","1.21 fold enrichment (6-mer frequency, TF over GST control)","1.23 fold enrichment (6-mer frequency, TF over GST control)","1.42 fold enrichment (6-mer frequency, TF over GST control)","1.34 fold enrichment (6-mer frequency, TF over GST control)","1.26 fold enrichment (6-mer frequency, TF over GST control)","1.29 fold enrichment (6-mer frequency, TF over GST control)"
